# Data taken from PubChem BioAssay (EPA / NIEHS).
# Active and inactive are the calls of the source. Rule for the calls: active = hit-call score of the fitted dose curve at least 0.9, where 1 is the maximum; inactive = score below 0.9.
# Read-out: Protein phosphatase 2A (PPP2R4), PTPA (gene 5524)
# Assay: LTEA_HepaRG_PPP2R4: Life Technologies and Expression Analysis (LTEA) Assay for Protein phosphatase 2A (PPP2R4) using HepaRG (AID 2283522)
# Conditions: mRNA level, 48 h; actives raise or lower the signal
# How it was run: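 Using HepaRG cultures maintained in 0.5% DMSO, chemicals are tested 48 h at up to 100 uM in duplicate. Induction or suppression of PPP2R4 mRNA, measured by qRT-PCR, is fitted bidirectionally against the vehicle baseline.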
Structure (SMILES),outcome,AC50
CCCCCc1ccc(N)cc1,inactive,–
Cc1c2ccccc2c(C)c2c1ccc1ccccc12,inactive,–
O=CCCCC=O,inactive,–
Cc1cn([C@H]2C[C@H](N=[N+]=[N-])[C@@H](CO)O2)c(=O)[nH]c1=O,inactive,–
Cc1occc1C(=O)Nc1ccc(C(=O)N2CCC(F)(F)/C(=C\C(=O)N3CCC(N4CCCCC4)CC3)c3ccccc32)cc1,inactive,–
OC12N=C(c3ccccc3)SC1Cc1cc(Cl)ccc12 (centres undefined),inactive,–
CC(C)(O)c1ccc(CNC(=O)c2cccnc2Oc2ccc3nonc3c2)cc1,inactive,–
O=C1CCC(C2CCCCC2)CC1,inactive,–
NCc1cccc(C2CCN(C(=O)c3ccc(C#Cc4ccccc4F)o3)CC2)c1,inactive,–
c1ccc2ccccc2c1,inactive,–
O=C(O)Cn1c(=O)n(Cc2ccc(Br)cc2F)c(=O)c2ccc(Cl)cc21,inactive,–
C[C@]12CC[C@@H]3c4ccc(O)cc4CC[C@H]3[C@@H]1CCC2=O,inactive,–
OCCO,inactive,–
COc1cc(C(=O)NC2CCN(C)CC2)ccc1Nc1ncc2c(n1)N(C1CCCC1)CC(F)(F)C(=O)N2C,–,11.9 µM (active)
O=C(OCCCCCCOC(=O)c1ccccc1)c1ccccc1,inactive,–
Cc1ncc(CO)c(CO)c1O,inactive,–
COc1ccc2cc(S(=O)(=O)N[C@H](CC(=O)N[C@H](Cc3ccc(CN4[C@H](C)CCC[C@@H]4C)cc3)C(=O)N(C)C(C)C)c3ccc4c(c3)OCO4)ccc2c1,–,34.3 µM (active)
O=C(Nc1ccc(Cl)cc1)Nc1ccc(Cl)c(Cl)c1,–,21.3 µM (active)
Cc1cc(F)ccc1-c1cc(N2CC[C@@H](O)[C@H]2CO)ncc1N(C)C(=O)C(C)(C)c1cc(C(F)(F)F)cc(C(F)(F)F)c1,–,21.5 µM (active)
